TGFb inhibitor: inhibitors of TGF-b signaling; HepG2 CAGA-GFP TGF-b/SMAD3 reporter, GFP fluorescence, 18 h; TGF-beta stimulated, 500 pg/mL final; Potency, µM (top dose mostly 46.1 µM), for inactives: at the highest dose activity, negative = inhibition, actives largely listed as inhibitors; actives 1.2% (n = 410,000); AID 588855; note: % is set by controls: 0 for no effect and ±100 for the full control effect; nearly all actives have a fitted effect of over 65% in size
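Smad-responsive CAGA-GFP expression was quantified in HEPG2 cells exposed to compounds and 500 pg/mL final TGF-beta for 18 h at 37 degrees C; unstimulated wells defined full inhibition.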
S2 tox: viability counter-screen for ATXN expression inhibitors; S2 cells (HEK-293 line with an ATXN2-luciferase reporter) viability, CellTiter-Fluor protease fluorescence, 24 h; Potency, µM (top dose mostly 56.7 µM), most hits filed as cytotoxic; actives 0.49% (n = 400,000); note: nearly all actives have a fitted effect of over 40% in size
12-LOX inh: inhibitors of human 12S-lipoxygenase ALOX12; purified 12hLO, xylenol orange hydroperoxide absorbance; Potency, µM (series often up to 108 µM), for inactives: top-dose activity change, negative = inhibition, most hits filed as inhibitors; actives 1.1% (n = 580,000); note: % is set by controls: 0 for no effect and ±100 for the full control effect
Target sequence (P18054 whole entry, looked up): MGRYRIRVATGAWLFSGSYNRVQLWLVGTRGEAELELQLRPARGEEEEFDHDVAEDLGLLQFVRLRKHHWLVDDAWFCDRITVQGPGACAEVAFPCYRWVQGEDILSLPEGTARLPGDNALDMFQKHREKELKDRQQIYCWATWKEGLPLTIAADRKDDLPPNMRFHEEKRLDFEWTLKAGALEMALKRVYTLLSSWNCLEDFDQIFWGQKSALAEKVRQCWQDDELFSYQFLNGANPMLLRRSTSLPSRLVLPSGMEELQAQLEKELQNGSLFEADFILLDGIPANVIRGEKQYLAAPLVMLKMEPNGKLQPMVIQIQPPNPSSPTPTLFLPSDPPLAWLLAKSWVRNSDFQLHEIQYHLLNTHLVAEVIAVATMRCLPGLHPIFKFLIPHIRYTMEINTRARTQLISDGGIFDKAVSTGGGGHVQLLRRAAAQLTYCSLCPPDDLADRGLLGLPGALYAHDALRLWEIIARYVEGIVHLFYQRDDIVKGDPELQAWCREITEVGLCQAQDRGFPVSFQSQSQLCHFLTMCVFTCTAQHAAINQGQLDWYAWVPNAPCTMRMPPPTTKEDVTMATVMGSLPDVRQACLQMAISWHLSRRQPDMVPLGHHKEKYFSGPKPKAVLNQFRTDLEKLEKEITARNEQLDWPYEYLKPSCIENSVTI
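Purified human 12hLO (150 nM final) in 25 mM Hepes, 0.01% Triton X-100, pH 7.0 was preincubated 15 min at room temperature with compound. Then 40 uM arachidonic acid was added, 30 min. Hydroperoxide was read by Fe-XO absorbance ratio 573/405 nm.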
ATXN2 expr inh: reduces ATXN2 reporter expression in HEK-293 cells; HEK-293 ATXN2-luciferase reporter, luminescence, 24 h; Potency, µM (top dose mostly 57 µM), for inactives: at the highest dose activity change, negative = inhibition, usual class: inhibitors; actives 0.72% (n = 360,000); AID 1745845; note: % is set by controls: 0 for no effect and ±100 for the full control effect; nearly all actives have a fitted effect of over 55% in size
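qHTS (up to 57 uM final) was run with 24 h compound exposure of reporter cells at 37 °C. Each well was multiplexed: SteadyGlo luminescence measured ATXN2-luciferase expression after a fluorogenic Gly-Phe-AFC viability readout (25 uM final).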
HepG2 tox: counter-screen for TGF-b inhibitors: cytotoxicity in HepG2 cells; HepG2 CAGA-GFP viability, ATP luminescence, 18 h; actives 0.76% (n = 410,000); Potency, µM (titrated, usually from 46.1 µM), for inactives: at the top dose activity change, negative = cytotoxicity, most hits filed as cytotoxic
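CellTiter-Glo luminescence gave cytotoxicity after 18 hours at 37 degrees C. The cells were HepG2 CAGA-GFP in 1% FBS DMEM, stimulated with 500 pg/mL TGF-beta after compound addition. %Activity was normalised to no-cell wells (complete cell-killing) and DMSO (no toxicity), and curves were fitted and classified.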
* hit, by the source's call; i = inactive; ? = inconclusive; . = no result given; ! = not confirmed by another sample; [ ] = dose if it differs, or a comment. The list is not random: actives were taken first. Their share in the collection is about 2.7%. Calls come from the whole dose curve; as a rule, active = well fitted curve in the direction sought with a large enough effect; inconclusive = small, poorly fitted or top-dose-only effect, or another doubt; inactive = no such curve, though single readings can be large; an effect the other way counts as inactive or inconclusive. Potency is the fitted concentration of half-maximal effect.

SMILES	TGFb inhibitor	S2 tox	12-LOX inh	ATXN2 expr inh	HepG2 tox
CCCCn1c(NC(=S)Nc2ccccc2)nc2ccccc21	13µM*	i	18µM*	-14%	-19%
CCNC(=O)c1sc(=S)n(CC)c1N	3%	i	?	-1%	0%
Oc1ccc2ccccc2c1CNc1ccccn1	1%	i	35µM*	5%	-13%
O=C1CN(c2nc(-c3ccncc3)nc3ccccc23)CCN1	.	.	-5%	.	.
CC(C)CCn1c(COc2ccccc2)n[nH]c1=S	13%	?	16µM*!	4%[11.3 µM]	7%
CCCc1nc(C)c2c(=O)[nH]c(-c3cc(S(=O)(=O)N4CCN(CC)CC4)ccc3OCC)nn12	-11%	i	?	19µM*!	-45%
O=C(Nc1ccc2nc3n(c(=O)c2c1)CCCC3)c1cc([N+](=O)[O-])ccc1F	?	.	.	25µM*	-60%
O=[N+]([O-])c1ccc(/C=N/n2c(CO)nc3ccccc32)s1	?	i	?	?	-13%
COc1ccccc1NC(=O)Nc1nc(C(N)C2CCCCC2)cs1 (centres undefined)	?	?	6%	?	11µM*
O=C(C(c1ccccc1)c1ccccc1)N(Cc1ccccc1)C1CC1	.	.	5%	.	.
CCOC(=O)c1sc(NC(=O)c2sccc2C)cc1C	2%	i	-46%	90%	14µM*
CC1CCCCC1NC(=O)C1(c2ccccc2)CCC1 (centres undefined)	.	.	65%	.	.
Cc1ccc(-c2cc(C(=O)Nc3ccccn3)c3ccccc3n2)o1	-20%	.	6.3µM*	-17%	5%
COC(=O)c1ccc(COC(=O)CSc2cnc3ccccc3n2)cc1	.	.	40%	.	.
CCOc1ccc(CCNC(=O)c2ccc(-c3nc(CSc4ccccc4)c(C)o3)cc2)cc1	1%	i	-24%	-4%	-6%
CCCC(OC(=O)CC1Sc2ccccc2NC1=O)C(=O)NCc1ccco1 (centres undefined)	?	i	32µM*	4%	-29%
Oc1ccc2ccccc2c1CN(Cc1ccccc1)Cc1ccccc1	.	.	3.2µM*	.	.
NC(=O)c1ccc(C(=O)OCc2nc3ccccc3o2)cc1	.	.	12%	.	.
O=c1cc(C(F)(F)F)nc(SC/C=C/c2ccccc2)[nH]1	14µM*	i	.	.	-33%
COc1cc(/C=C/C(=O)c2ccc(C#N)cc2)cc(Br)c1O	.	.	8.9µM*	.	.
Cc1cc(C)c(C2=CSC3=NS(=O)(=O)CCN23)c(C)c1	-20%	i	-2%	-17%	-27%
COc1ccc2cc(Br)ccc2c1CC(=O)N(C)C	12%	i	246%	-27%	-40%
CCN(CCO)c1ccc(Nc2cc(-c3ccc(-c4ccccc4)cc3)ncn2)cc1	?	?	11µM*	?	-9%
Cc1ccc(CCCCCCCCCCCC(=O)O)cc1	.	.	3%	.	.
CC(=O)Nn1cnc2c(c1=O)C1(CCCC1)Cc1ccccc1-2	0%	i	0%	-4%	-6%
SMILES	TGFb inhibitor	S2 tox	12-LOX inh	ATXN2 expr inh	HepG2 tox
COc1ccccc1CCNC(=O)C1CCN(c2nnc(C)c3c(C)n(-c4ccc(C)cc4)nc23)CC1	?	?	-6%	-10%	3.5µM*!
COc1cc(Br)cc(/C=N/NC(=O)Cc2ccccc2)c1O	10µM*	.	12%	?	-66%
O=C(NC1CCN(c2cc(-c3cccs3)[nH]n2)C1)c1cc2ccccc2[nH]1 (centres undefined)	.	.	-4%	.	.
O=C(COC(=O)c1cc([N+](=O)[O-])ccc1N1CCOCC1)Nc1ccc(Cl)cn1	?	?	101%	7.1µM*	-34%
O=C(CSc1nc(-c2cccs2)cc(C(F)(F)F)n1)Nc1ccccc1Cl	-16%	i	-24%	-5%	8%
COc1ccc2[nH]c3c(N4CCN(Cc5ccc6c(c5)OCO6)CC4)ncnc3c2c1	?	?	360%	28µM*	-44%
O=c1[nH]c2ccc(Br)cc2c(-c2ccccc2)c1CN1CCOCC1	?	i	-5%[57.4 µM]	-20%	-18%
CCN(CC)CCSc1nnc2c3cc(C)ccc3n(Cc3ccccc3)c2n1	?	16µM*	0%	?	-30%
COc1ccccc1CNC(=O)Cc1c(C)c2ccc(O)cc2oc1=O	.	.	3%	.	.
O=C(CCN1C(=O)/C(=C/c2ccc(F)cc2)SC1=S)NC1C=CS(=O)(=O)C1 (centres undefined)	-1%	?	-2%	.	0%
COc1ccc(NC(=O)C2CC(=O)N(C3CCCC3)C2)cc1S(=O)(=O)N1CCCCC1 (centres undefined)	.	.	-13%	.	.
